Assay results taken from the supplement of paper PMC6718421.

system: Caenorhabditis elegans N2 (wild type); assay: animals with crystals or spheres in anterior pharynx; higher = more object (crystal/sphere) accumulation; conditions: 30 µM; 48 h; genotype: wild type N2; stage: L1 start
Description: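 Synchronized wild-type (N2) C. elegans L1 larvae (50 per well) were incubated in liquid NGM with E. coli HB101 and 30 uM of each wactive for 48 h. Live worms were scored by DIC and polarized-light microscopy for birefringent crystals or non-birefringent spheres in the anterior pharynx. At least 3 biological replicates were run with at least 20 worms each; the value is the mean % of animals carrying objects.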

| Structure (SMILES) | animals |
| --- | --- |
| CCOc1ccc(/C=C/[N+](=O)[O-])cc1 [wact-385] | 0% |
| Fc1ccc(N2CCN(Cc3cccc(Br)c3)CC2)cc1 [wact-30] | 0% |
